Composite z-score data for 36 molecules are collected here from PubChem BioAssay.

For the experiment, the target named is Follistatin (Homo sapiens) (UniProt P19883). Briefly: follistatin binders on small-molecule microarrays, primary screen, biochemical, small-molecule microarray, 635/667 nm fluorescence (AID 1132). The note with it: FST binding, 635 nm fluorescence, higher = more signal.
Follistatin (Homo sapiens), sequence (P19883 whole entry, looked up): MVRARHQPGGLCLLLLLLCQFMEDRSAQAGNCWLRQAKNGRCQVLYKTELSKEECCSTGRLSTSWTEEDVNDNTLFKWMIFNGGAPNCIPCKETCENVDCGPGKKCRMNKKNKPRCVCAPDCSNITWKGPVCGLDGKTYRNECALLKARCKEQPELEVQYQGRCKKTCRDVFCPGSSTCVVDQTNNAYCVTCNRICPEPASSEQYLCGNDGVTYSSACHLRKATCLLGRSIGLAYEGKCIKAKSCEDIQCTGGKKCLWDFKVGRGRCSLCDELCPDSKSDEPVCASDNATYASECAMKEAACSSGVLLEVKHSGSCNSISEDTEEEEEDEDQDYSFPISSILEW
In turn, `CN1C(=O)C2C=CC(C(O)C#Cc3ccccc3)N(Nc3ccccc3)C2C1=O` (stereo unspecified) displayed a composite z-score of 1.18.
`CN(C)c1ccc(C(O)C2C=CC3C(=O)N(c4ccccc4)C(=O)C3N2Nc2ccc([N+](=O)[O-])cc2)cc1` (stereo unspecified) registered a composite z-score of 1.01.
For the molecule `CN(C)C(=O)[C@@]1(Cc2ccccc2CN=[N+]=[N-])N=C(c2ccc(OCCCO)cc2)O[C@H]1c1ccccc1CN=[N+]=[N-]`, the composite z-score came out at 0.652.
Take `O=C1OCC=C[C@H]2OC34C=CCN(Cn5nnc6ccccc65)C(=O)[C@H]3N(CCCO)C(=O)[C@@H]4[C@@H]12` (stereo partly specified): the composite z-score is -0.537.
For `C[N+](C)(C)CCCCCCNC(=O)[C@H]1C[C@H]2C(=O)N[C@@H](Cc3ccccc3)C(=O)N2[C@H]1c1ccc(O)cc1`, the composite z-score stood at 1.34.
For the molecule `COCCOC(=O)N1C(=O)[C@@]2(c3cc(C#CCCO)ccc31)[C@H](C(=O)Nc1nc3ccccc3s1)[C@H]1C(=O)O[C@H](c3ccccc3)[C@H](c3ccccc3)N1[C@@H]2c1ccccc1OCCO`, the composite z-score is 1.12.
Molecule `COc1cc2c(cc1OC)CN(C(=O)[C@@H]1[C@H]3C(=O)O[C@H](c4ccccc4)[C@H](c4ccccc4)N3[C@H](c3ccc(OCCO)cc3)[C@@]13C(=O)Nc1ccc(C#CC4(O)CCCCCC4)cc13)CC2` had a composite z-score of 1.41.
As to `COc1cc(CO)cc(I)c1O[C@H]1C=C(C(=O)NCCO)C[C@@H](NCc2ccc(F)cc2)[C@@H]1O`, the composite z-score was 0.951.
For `[N-]=[N+]=NCc1ccccc1C[C@@]1(C(=O)NCc2ccccc2)N=C(c2ccc(OCCCO)cc2)O[C@@H]1c1ccccc1N=[N+]=[N-]`, the composite z-score came out at 0.557.
For the molecule `O=C(CS)NCCCCCNC(=O)[C@@H]1C[C@@H]2C(=O)N3CCC[C@H]3C(=O)N2[C@@H]1c1cccc(OCCO)c1`, the composite z-score turned out to be 1.28.
As to `C=C(C)c1cc2c(c(CCCCCC)n1)[Si](C(C)C)(C(C)C)OC2`, the composite z-score was -0.522.
As for `CCCCC(O)C1C=CC2C(=O)N(c3ccccc3)C(=O)C2N1Nc1ccc(C(C)C)cc1` (stereo unspecified), the composite z-score worked out at 0.967.
`COCCOC(=O)N1C(=O)[C@@]2(c3cc(C#CC4=CCCCC4)ccc31)[C@H](c1ccc(OCCO)cc1)N1[C@H](c3ccccc3)[C@H](c3ccccc3)OC(=O)[C@H]1[C@@H]2C(=O)N1CCN(c2ncccn2)CC1` registered a composite z-score of 1.29.
`C=C(COC)/C(=C/C[C@H](OC(C)=O)c1ccc(OCCO)cc1)c1cc(C(=O)OC)ccc1OC` yielded a composite z-score of 1.35.
Consider `CC1CC/C=C\[C@H]2OC34C=CCN(c5ccc(Cl)cc5)C(=O)[C@H]3N(CCCCCO)C(=O)[C@]4(C)C2C(=O)O1` (stereo partly specified), for which the composite z-score is -1.58.
In the case of `CN1C(=O)C2C=CC(C(O)c3cccc(O)c3)N(Nc3ccccc3)C2C1=O` (stereo unspecified), the composite z-score was determined as 0.214.
In turn, `O=C1NC(=O)C2C1C=CC(C(O)c1c(F)cccc1Cl)N2Nc1ccc(Cl)cc1Cl` (stereo unspecified) showed a composite z-score of -0.0649.
As to `COc1ccc([Si](C)(C)[C@@H]2[C@@H](CCO)O[C@]3(C(=O)N(Cc4ccc(N5CCCCC5=O)cc4)c4ccccc43)[C@H]2C)cc1`, the composite z-score is 1.07.
For the molecule `C=CCC(OC(C)=O)[C@@H]1[C@@H](N(Cc2cc3ccccc3o2)C(=O)c2ccc(C)cc2)c2cc(OCCCO)ccc2N1C(=O)Cc1ccc(OC)cc1` (stereo partly specified), the composite z-score is 0.924.
`CCOc1cc(C(O)C2C=CC3C(=O)N(C)C(=O)C3N2Nc2ccccc2)ccc1O` (stereo unspecified): the composite z-score is 0.0506.
Regarding `O=C(CS)NCCCCCCNC(=O)[C@H]1C[C@H]2C(=O)N[C@@H](Cc3ccccc3)C(=O)N2[C@H]1c1ccc(O)cc1`, the composite z-score worked out at 1.22.
As for `CC(c1ccccc1)C(O)C1C=CC2C(=O)N(c3ccccc3)C(=O)C2N1Nc1ccc([N+](=O)[O-])cc1` (stereo unspecified), the figure is 1.03; as for `COc1ccccc1CN1C(=O)c2ccccc2[C@@]2(Cc3ccccc3N(CC(F)(F)F)C2=O)[C@@H]1c1ccc(CO)cc1`, 0.666; as for `COC(=O)C(CC#Cc1ccc2c(c1)[C@]1(C(=O)N2)[C@H](C(=O)N2CCN(c3ncccn3)CC2)[C@H]2C(=O)O[C@H](c3ccccc3)[C@H](c3ccccc3)N2[C@@H]1c1ccc(OCCO)cc1)C(=O)OC`, 1.38.
The figure for `[N-]=[N+]=Nc1ccccc1[C@@H]1OC(c2ccc(OCCCO)cc2)=N[C@]1(Cc1ccccc1)C(=O)NCC(O)CO` (stereo partly specified) is 1.4; for `Cc1cc(C)c(C(O)C2C=CC3C(=O)NC(=O)C3N2Nc2ccc(Cl)cc2Cl)c(C)c1` (stereo unspecified) it is 1.08.
The figure for `COC(=O)c1c2oc(c1C(=O)OC)C(=O)N(Cc1ccccc1)Cc1cn(nn1)C[C@H](Cc1ccccc1)NC(=O)N[C@H](CO)CC2` is 0.183; for `C=CCNC(=O)[C@H]1[C@@H]2C(=O)O[C@@H](c3ccccc3)[C@@H](c3ccccc3)N2[C@@H](c2ccc(O)cc2)[C@]12C(=O)N(C(=O)OCCOC)c1ccccc12` it is 0.852; for `O=C1C=C(c2ccccc2)C(=O)c2ccc([C@H]3Oc4ccccc4S(=O)(=O)N4CCC[C@@H]34)cc21` it is 0.428.
For `Cc1ccc(S[C@]2(C(=O)NCC(F)(F)F)CC(=O)N(C3CCCCC3)[C@@H]2c2ccc(CO)cc2I)cc1`, the composite z-score worked out at 0.969.
The molecule `COc1ccc(C#Cc2ccc3c(c2)[C@]2(C(=O)N3)[C@H](c3ccc(O)cc3)N3[C@H](c4ccccc4)[C@H](c4ccccc4)OC(=O)[C@H]3[C@@H]2C(=O)O)cc1` registered a composite z-score of 0.127.
Turning to `COC(=O)[C@@]1(Cc2ccc(OC)cc2)[C@@H]2C(=CC(=O)[C@H]2CC(=O)C(=O)N(C)C)CN1C(=O)c1ccccc1`, the composite z-score stood at 0.433.
On to `CCOC(=O)c1ccc(NC(=O)O[C@H]2[C@H](OC(=O)Nc3ccc4c(c3)OCO4)[C@H](OC(=O)Nc3ccc4c(c3)OCO4)[C@@H](OC)O[C@@H]2CO)cc1`, for which the composite z-score was 1.38.
Turning to `C=CCN1Cc2ccccc2[C@H]2OC(c3ccc(OCCCO)cc3)=N[C@@]2(CC=C)C1=O`, the composite z-score is 1.54.
As for `CN(C)CCCNC(=O)[C@@]1(C)c2ccccc2C(=O)N(Cc2ccccc2)[C@H]1c1ccc(CO)cc1`, the figure is 0.392; as for `CCCCCCCCCCC(O)C1C=CC2C(=O)N(C)C(=O)C2N1NC(=O)OC(C)(C)C` (stereo unspecified), -0.406.
